Compounds without any hit were thinned out: in the full panel of roughly 83,000, 20% have a hit.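 Percent growth is the endpoint: 0 to 100 indicates growth inhibition (40 means 60% inhibition), 0 means no net growth, and negative values indicate cell death.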 A number with no mark means an inactive call. Active and inactive are the calls of the source. Rule for the calls: active = growth percent below 10; inactive = the rest.

Here are results for 15 compounds from PubChem BioAssay (NCI).

Test systems include SR leukemia; RPMI-8226 leukemia; OVCAR-8 ovarian; OVCAR-5 ovarian; OVCAR-4 ovarian; SK-OV-3 ovarian; IGROV1 ovarian; OVCAR-3 ovarian; HS 578T breast; NCI/ADR-RES ovarian.
Assay in all cases: NCI-60 one-dose screen, 48 h (100 = growth as untreated, 0 = no growth, -100 = all killed)
Common to all, as to details: 10 µM unless noted

For the compound `CCCCCCCCCCCC(=O)OC(C)C(=O)NCCCC` (stereo unspecified), the growth is 85.7% in the experiment on SR leukemia; 104% in the experiment with RPMI-8226 leukemia; 100% in the experiment on OVCAR-8 ovarian; 107% with OVCAR-5 ovarian; 108% with OVCAR-4 ovarian; 102% in the experiment with SK-OV-3 ovarian. Moreover, the growth in the experiment with IGROV1 ovarian is 107%; with OVCAR-3 ovarian it was 107%; in the experiment with HS 578T breast, 101%; in the experiment with NCI/ADR-RES ovarian, 101%.
For the compound `Clc1ccc(-n2ncc3c(NCCCN4CCOCC4)ncnc32)cc1`, the growth with SR leukemia is 88.9%; in the experiment on RPMI-8226 leukemia, 93.7%; with OVCAR-8 ovarian it was 100%; in the experiment on OVCAR-5 ovarian it was 92.2%; in the experiment with OVCAR-4 ovarian, 102%; in the experiment on SK-OV-3 ovarian it was 93.1%. The growth was 103% with IGROV1 ovarian, 105% with OVCAR-3 ovarian, 91.5% in the experiment with HS 578T breast and 86.8% with NCI/ADR-RES ovarian.
Turning to `O=[N+]([O-])c1ccc([I+]c2ccccc2)cc1`, the growth is 17.7% in the experiment on SR leukemia; 41.6% in the experiment on RPMI-8226 leukemia; -27.6% (active) in the experiment with OVCAR-8 ovarian; -85.8% (active) with OVCAR-5 ovarian; -91% (active) with OVCAR-4 ovarian; 50.2% with SK-OV-3 ovarian. Moreover, the results for the growth with IGROV1 ovarian, in the experiment on OVCAR-3 ovarian and in the experiment with HS 578T breast were 43.4%, -15.3% (active) and 1.04% (active), respectively.
For the compound `CCCCC(C=O)(C=C=C(C)C)CC` (stereo unspecified), the growth is 108% in the experiment on SR leukemia; 98% with RPMI-8226 leukemia; 98.5% with OVCAR-8 ovarian; 98.3% in the experiment with OVCAR-5 ovarian; 96.5% with OVCAR-4 ovarian; 98% with SK-OV-3 ovarian. In addition, the growth is 110% with IGROV1 ovarian, 107% in the experiment on OVCAR-3 ovarian and 112% in the experiment with HS 578T breast.
`OCCOSCCO`: the growth with SR leukemia is 90.1%; with RPMI-8226 leukemia it was 133%; with OVCAR-8 ovarian it was 106%; with OVCAR-5 ovarian, 99.5%; in the experiment on OVCAR-4 ovarian, 102%; in the experiment on SK-OV-3 ovarian, 117%. Moreover, the growth is 112% in the experiment on IGROV1 ovarian, 120% in the experiment on OVCAR-3 ovarian, 115% in the experiment with HS 578T breast and 113% in the experiment on NCI/ADR-RES ovarian.
As to `COc1cc(/C=C/c2ccnc3ccccc23)cc(OC)c1OC`, the growth in the experiment with SR leukemia is 7.06% (active); with RPMI-8226 leukemia, 60.6%; in the experiment on OVCAR-8 ovarian, 42.5%; with OVCAR-5 ovarian, 50.5%; with OVCAR-4 ovarian it was 54.6%; in the experiment with SK-OV-3 ovarian, 30.1%. Also, the growth is 59.1% in the experiment with IGROV1 ovarian, 16.4% in the experiment with OVCAR-3 ovarian, 24.4% with HS 578T breast and -25.5% (active) in the experiment on NCI/ADR-RES ovarian.
Take `CCNc1nnnn1CC`: the growth with SR leukemia is 108%; with RPMI-8226 leukemia, 107%; in the experiment on OVCAR-8 ovarian, 113%; in the experiment with OVCAR-5 ovarian, 115%; with OVCAR-4 ovarian, 110%; with SK-OV-3 ovarian it was 109%. Also, the growth is 115% in the experiment on IGROV1 ovarian, 109% in the experiment with OVCAR-3 ovarian, 102% in the experiment on HS 578T breast and 110% in the experiment with NCI/ADR-RES ovarian.
In the case of `CCOC(=O)/C(=C\c1ccc2ccccc2c1)P(=O)(OCC)OCC`, the growth was -19.4% (active) in the experiment on SR leukemia; -25.3% (active) with RPMI-8226 leukemia; 20.1% in the experiment with OVCAR-8 ovarian; 56.9% in the experiment on OVCAR-5 ovarian; 62% in the experiment on OVCAR-4 ovarian; 113% in the experiment on SK-OV-3 ovarian. The growth in the experiment with IGROV1 ovarian is 56%; with OVCAR-3 ovarian it was 27.4%; in the experiment on HS 578T breast, 16.7%; in the experiment on NCI/ADR-RES ovarian it was 10.4%.
With `CCOC(=O)c1c(C)[nH]c2ccc(O)cc12`, the growth with SR leukemia was 101%; in the experiment on RPMI-8226 leukemia, 89.5%; in the experiment with OVCAR-8 ovarian it was 97.6%; in the experiment with OVCAR-5 ovarian, 130%; with OVCAR-4 ovarian it was 107%; in the experiment on SK-OV-3 ovarian, 99.2%. Further, the growth in the experiment on IGROV1 ovarian is 103%; in the experiment with OVCAR-3 ovarian, 105%; in the experiment with HS 578T breast, 92%; in the experiment on NCI/ADR-RES ovarian, 101%.
Regarding `C/C(=N/NC(N)=S)c1ccc(C)cc1`, the growth in the experiment with SR leukemia is 94.6%; in the experiment with RPMI-8226 leukemia, 71.4%; with OVCAR-8 ovarian, 76.7%; in the experiment on OVCAR-5 ovarian it was 111%; in the experiment with OVCAR-4 ovarian, 88%; in the experiment with SK-OV-3 ovarian, 98.8%. The growth in the experiment with IGROV1 ovarian was 105%; in the experiment with OVCAR-3 ovarian it was 62.8%; in the experiment on HS 578T breast, 102%; with NCI/ADR-RES ovarian, 76%.
With `Cc1c(O)ccc(SC#N)c1C`, the growth in the experiment with SR leukemia was 105%; in the experiment on RPMI-8226 leukemia it was 96.6%; in the experiment with OVCAR-8 ovarian, 102%; in the experiment with OVCAR-5 ovarian, 97.3%; with OVCAR-4 ovarian, 107%; in the experiment with SK-OV-3 ovarian it was 108%. The growth with IGROV1 ovarian is 110%; with OVCAR-3 ovarian, 90.8%; with HS 578T breast, 124%; in the experiment with NCI/ADR-RES ovarian, 106%.
For `CCCc1cc(=O)oc2c3c(c4c(c12)OC(C)(C)CC4)OC(C)[C@H](C)[C@@H]3O` (stereo partly specified), the growth in the experiment with SR leukemia was 45.8%; in the experiment with RPMI-8226 leukemia, 10.5%; in the experiment with OVCAR-8 ovarian, 81.7%; in the experiment on OVCAR-5 ovarian it was 86%; with OVCAR-4 ovarian, 83.9%; with SK-OV-3 ovarian it was 95.3%. In addition, the growth was 12.7% with IGROV1 ovarian, 112% in the experiment on OVCAR-3 ovarian, 74.7% in the experiment with HS 578T breast and 81.7% with NCI/ADR-RES ovarian.
Take `c1ccc(-c2cccc(-c3ccccn3)n2)nc1`: the growth with SR leukemia is 7.98% (active); in the experiment on RPMI-8226 leukemia it was 20.8%; in the experiment on OVCAR-8 ovarian, 12%; in the experiment on OVCAR-5 ovarian, 59%; in the experiment with OVCAR-4 ovarian it was 33.3%; with SK-OV-3 ovarian, 7.86% (active). The growth in the experiment with IGROV1 ovarian was 19.3%; in the experiment with OVCAR-3 ovarian it was 28.2%; with HS 578T breast it was 67%.
`O=C1CSC(=S)N1Cc1cccnc1`: the growth is -10.3% (active) in the experiment with SR leukemia; 9.56% (active) with RPMI-8226 leukemia; 53.8% in the experiment with OVCAR-8 ovarian; 106% with OVCAR-5 ovarian; 91.7% with OVCAR-4 ovarian; 106% in the experiment with SK-OV-3 ovarian. In addition, the growth in the experiment with IGROV1 ovarian is 114%; in the experiment with OVCAR-3 ovarian, 99.2%; in the experiment with HS 578T breast, 114%.
With `O=C(C[P+](c1ccccc1)(c1ccccc1)c1ccccc1)c1ccccc1`, the growth in the experiment with SR leukemia is 90.4%; with RPMI-8226 leukemia, 92.6%; with OVCAR-8 ovarian, 95.9%; with OVCAR-5 ovarian, 89.6%; with OVCAR-4 ovarian, 83.9%; with SK-OV-3 ovarian, 104%. The growth in the experiment on IGROV1 ovarian is 89.5%; in the experiment with OVCAR-3 ovarian, 93.8%; in the experiment on HS 578T breast, 96.9%; in the experiment on NCI/ADR-RES ovarian, 82.8%.
